# From ChEMBL document CHEMBL3988442, “University of Dundee, Small-Polar-MMV Screening Library” (2021)
# The campaign covered roughly 48,000 compounds. About 13,000 (27%) showed an effect of 50% or more. This is one part of the list.
# System: Wolbachia pipientis
# Assay: Anti-Wolbachia Cell-Based Screen
# Assay type: functional
# Design: scale not given: in the data most compounds retested in dose-response had high values
# Conditions: 5 µM
row,SMILES,Percent Effect
1,CN1CCN(C(=O)[C@@H]2CCO[C@@H]3CCN(c4ncccn4)C[C@@H]32)CC1,-8.422%
2,COc1ccc([C@@H]2CN(C(=O)Cc3cccs3)C[C@H]2NC(C)=O)cc1,1.079%
3,CCOC(=O)c1n[nH]cc1CN1CCOC(Cc2ccccc2)C1 (centres undefined),4.032%
4,Nc1cc(CC2COc3ccccc3C2)ccn1 (centres undefined),-18.54%
5,CC(C)OCCS(=O)(=O)NC1CCN(C2CCCC2)C1 (centres undefined),-4.658%
6,Clc1ccc(CN2CCC(C3CCN(Cc4cccnc4)CC3)C2)cc1 (centres undefined),-5.932%
7,CC1CCN(c2nccn3c(=O)[nH]nc23)CC1,109.7%
8,COc1cccc(N2CCN(CC[C@H](O)c3ccccc3)CC2=O)c1,-29.06%
9,CCOc1ncccc1NC(=O)N1CCOCC1C (centres undefined),-9.997%
10,CN(Cc1ccccc1)C(=O)c1cc2c(c(S(N)(=O)=O)c1)CCC2,-0.2198%
11,Cc1ccc(Cl)cc1NS(=O)(=O)c1cc(C(N)=O)n(C)c1,-91.07%
12,Cc1ccccc1CN1CCC2(CC1)CN(S(=O)(=O)c1ccccc1)C2.O=C(O)C(F)(F)F,-17.23%
13,CC(C)(CNC(=O)C(C)(C)Oc1ccc2c(c1)CCCC2=O)C(N)=O,-6.308%
14,CC(=O)N(C)CC(=O)Nc1cnc(-n2ccnc2C)nc1,9.823%
15,CNC(=O)c1cnc(/C=C/c2ccc(OC)c(O)c2)s1,-1.59%
16,Cc1nccc(NCc2cc3n(n2)CCCN(S(C)(=O)=O)C3)n1,-4.835%
17,COc1ccccc1CN(Cc1nc(C)no1)C1CC1,102.6%
18,COc1cc(N2CCC3(CC2)C(c2ccncc2)CC(=O)N3C)ncn1 (centres undefined),16.73%
19,O=C(N1CCOCC1)N1CCOC[C@H](Oc2ccc(C(F)(F)F)cc2)C1,-17.33%
20,CO[C@H]1C[C@@H](O)C12CCN(C(=O)CCCOc1ccccc1)CC2,97.53%
21,Cl.O=C(CCc1cccc(C2CCNCC2)n1)N1CCCCC1,116.4%
22,Cc1nc(C(C)Nc2nc3c(s2)c(C)nn3C)n[nH]1 (centres undefined),87.1%

row,SMILES,Percent Effect
1,c1ccc(COC2CCN(c3cncc(-n4cccn4)n3)CC2)cc1,1.342%
2,CCC(CN1CCCC1)NC(=O)C1(c2cccc(F)c2)CC1.O=C(O)CC(O)(CC(=O)O)C(=O)O (centres undefined),113.9%
3,Cc1ncsc1CN1C[C@@H]2COC[C@]2(C(=O)NCc2cccnc2)C1.O=C(O)C(F)(F)F.O=C(O)C(F)(F)F,4.251%
4,Cc1ccccc1CS(=O)(=O)NCCCN1CCCCC1,-4.018%
5,COc1ccc(-c2noc(CNC(C)Cn3cccn3)n2)c(OC)c1 (centres undefined),-1.941%
6,Cc1cncc(C(=O)N2CCCCC2c2nc[nH]n2)c1 (centres undefined),2.614%
7,c1cncc(CN(Cc2ccsc2)Cc2ccc(C3CCCCO3)o2)c1 (centres undefined),-4.94%
8,Cc1csc(N2CCC(CCN3CCCC3=O)CC2)n1,99.55%
9,Cc1cncc(C(=O)N2Cc3ccccc3C3(CCN(C)CC3)C2)c1,-5.03%
10,c1cnn(CC2CN(Cc3ccc(-n4ccnc4)cc3)CCO2)c1 (centres undefined),-4.298%
11,Nc1nc2nc(C3CCN(C(=O)c4cscn4)C3)ccc2s1 (centres undefined),104%
12,O=C1N(CC2CCC2)CCCC12CCN(S(=O)(=O)c1cccnc1)C2 (centres undefined),16.59%
13,Cc1cccc(CNC(=O)CC2CCN(S(C)(=O)=O)CC2)n1,82.07%
14,CN(C)C(CNC(=O)CCNC(=O)OCC(F)(F)F)c1ccsc1 (centres undefined),-11.09%
15,CNc1cc(C)nc(-c2cc(NC)nc3[nH]ccc23)n1,82.65%
16,Cc1csc(N2CCCN(Cc3noc(C)n3)CC2)n1,0.2085%
17,Cc1cccc(CCC(=O)NCC2CCCN2c2cccnn2)c1 (centres undefined),7.373%
18,CNC(=O)[C@@H]1C[C@@H](N)CN1Cc1ccc2cccc(OC)c2n1,-0.1513%
19,Cc1nc(CC(=O)N2CCC3(CC2)CC(=O)N(CC2CCCO2)C3)cs1 (centres undefined),8.939%
20,CC(C(=O)NCc1ccc(F)cc1)N(C)CCN1CCOCC1 (centres undefined),8.931%
21,COc1ccc(F)cc1NC(=O)NCC1(C)COC1,5.652%
22,O=C(O)c1cccc(CC2CCN(c3ncccn3)CC2)c1,-1.664%

row,SMILES,Percent Effect
1,CCC(C)NC(=O)CCc1ccnc2ccccc12 (centres undefined),0.4358%
2,CN1CCC(NC(=O)Nc2ccc(Br)c(F)c2)C1=O (centres undefined),3.385%
3,COc1ncccc1C(=O)NC1CCOc2ccccc21 (centres undefined),117.1%
4,CCCc1cnc(C)nc1NC(C)Cc1cnccn1 (centres undefined),-13.48%
5,CS(=O)(=O)N1C[C@H]2CCCN(Cc3cccs3)[C@H]2C1.O=C(O)C(F)(F)F,3.048%
6,Cc1cccc(CCNC(=O)CCS(=O)(=O)C2CCCC2)c1,1.788%
7,Cc1ncc2c(n1)CN(C(C(N)=O)c1ccccc1)CC2 (centres undefined),4.006%
8,COC(=O)c1cccc(S(=O)(=O)Nc2ccc(F)c(C(N)=O)c2)c1,-1.482%
9,Cc1ccn(-c2ccc(NCc3cccnc3N3CCCCC3)nn2)n1,-6.636%
10,CCc1c(C)nc2cc(C3CCN(CCc4ccccc4)C3)nn2c1O (centres undefined),76.13%
11,NC(=O)c1cn[nH]c1C1CCCN1C(=O)c1cnccn1 (centres undefined),109.9%
12,CC(C)c1nc(CN(C)C(=O)CNC(N)=O)cs1,-43.04%
13,CCc1cnc(CN2CCC(O)(c3cc(OC)cc(OC)c3)CC2)o1,-1.491%
14,CC(C#N)(NC(=O)Cn1cc(I)cn1)C1CC1 (centres undefined),6.618%
15,O=C(Cn1ccc(=O)cc1)NCc1ccc2sccc2c1,-4.934%
16,Cc1cc2ccncc2n1CC1(O)CCN(C(=O)c2ccncc2)CC1,105.6%
17,COC(=O)c1ccc(Cn2nc(C)cc2C)c(F)c1,-8.514%
18,c1ncn(CC2CN(CCCOc3ccc4c(c3)OCO4)CCO2)n1 (centres undefined),97.52%
19,O=S(=O)(N1CCCC1)N1CCc2sccc2C1,-2.678%
20,COc1cc(N2CC3(CCN(S(=O)(=O)C4CC4)C3)C2)ncn1,-10.78%
